MCL1-BIM inh: disrupts human MCL1 binding to BIM-BH3 peptide | GST-MCL1 / FITC-Bim-BH3 fluorescence polarization | inhibition, % at 10.9 µM | actives 0.68% (n = 320,000) | AID 2057;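 active = inhibition above the mean inhibition of all tested compounds plus 3 SD, set per campaign, cut at about 40% in these data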;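 note: 0% = DMSO wells and 100% = unlabeled Bim-BH3 peptide control; higher means more loss of mP so more displacement of Bim peptide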
Target sequence (Q07820 whole entry, looked up): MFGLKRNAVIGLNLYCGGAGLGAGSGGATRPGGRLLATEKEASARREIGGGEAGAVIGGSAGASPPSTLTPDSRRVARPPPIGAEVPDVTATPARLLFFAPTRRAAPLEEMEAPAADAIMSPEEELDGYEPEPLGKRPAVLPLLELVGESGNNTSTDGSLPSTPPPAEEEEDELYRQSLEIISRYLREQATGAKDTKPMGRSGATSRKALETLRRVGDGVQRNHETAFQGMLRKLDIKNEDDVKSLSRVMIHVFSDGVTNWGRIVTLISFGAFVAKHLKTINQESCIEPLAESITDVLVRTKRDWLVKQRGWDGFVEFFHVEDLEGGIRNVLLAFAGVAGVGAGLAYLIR
Mcl1 Noxa PPI: Mcl-1/Noxa interaction inhibition. AID 1022. Q07820. actives 1.5% (n = 220,000). TR-FRET Mcl-1/Noxa peptide binding, 2 h. inhibition, % at 21.7 µM;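 active = compounds that cut the protein-peptide binding signal by more than 50% relative to plate controls in a single-dose test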;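 note: His-tagged Mcl-1 with rhodamine Noxa BH3 peptide and terbium anti-His antibody; 0% = Mcl-1 plus Noxa peptide wells and 100% = peptide-only wells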
Mcl-1 Bim block: disrupts Bim peptide binding to human Mcl-1; Bead-based flow cytometry, Bim peptide-Mcl-1 binding; actives 0.1% (n = 190,000); AID 1009; inhibition, % at 10 µM; in the data active = inhibition above about 40%;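 note: 0% = no compound tracer wells and 100% = peptide blocker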
TNF death inh: inhibitors of TNF-alpha induced necroptosis in Jurkat FADD-/- cells; Jurkat FADD-/- TNF necroptosis rescue, ATP luminescence, 24 h; 0 = TNF only, 100 = no-TNF cells; activation (protection from cell death), % at 10 µM; actives 0.068% (n = 220,000); AID 463075;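 active = activation, meaning protection from cell death, of at least 50% relative to plate controls; inactive = activation below 50%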;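 note: necroptosis triggered by 40 ng/mL TNF-alpha added together with compound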
L929 necroptosis: blocks zVAD induced death of L929 cells. viability rescue, % at 10 µM. actives 0.38% (n = 220,000). L929 zVAD necroptosis rescue, ATP luminescence, 24 h; with zVAD 60 µM;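 active = activation, scaled between plate controls, above about 75%, limit read from the data; inactive = activation under that limit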;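 note: 0% = zVAD with DMSO and 100% = DMSO alone without zVAD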
Mcl1-Bid inh: Mcl-1/Bid interaction inhibition. Q07820. TR-FRET Mcl-1/Bid-Dy647 peptide binding, 1536-well. inhibition, % at 21.7 µM. actives 0.97% (n = 220,000). AID 1021;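 active = compounds that cut the binding signal by more than half at the single screening dose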;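 note: His-tagged Mcl-1 with europium anti-His antibody binding Bid BH3 peptide; 0% = Mcl-1 plus peptide wells and 100% = peptide-only wells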
Active calls of the source: *; . = not tested or not shown. A selection: hits, their analogues and other compounds. The true share with any hit is near 2.4%.

SMILES	MCL1-BIM inh	Mcl1 Noxa PPI	Mcl-1 Bim block	TNF death inh	L929 necroptosis	Mcl1-Bid inh
COc1ccc(OC)c(C2C3CN(C(C)C)CC=C3C(C#N)=C(N)C2(C#N)C#N)c1 (stereo not drawn)	96*	3	-5	0	-1	-34
Cc1nc2ccccc2c(=O)n1NC(=O)c1cccc(Cl)c1	5	.	.	.	.	.
O=C(CC(=O)NC1CCCCC1)N/N=C/c1ccccc1[N+](=O)[O-]	6	.	.	.	.	.
Cc1ccc2nc(C)cc(C(=O)N3CCCC(N4CCN(c5ccccc5C)CC4)C3)c2c1 (stereo not drawn)	1	.	.	.	.	.
CCCn1c(SCC(=O)NC2CCC(C)CC2)n[nH]c1=O (stereo not drawn)	48*	.	.	.	.	.
CC(Sc1nccn1C)C(=O)Nc1ccc(Cl)cn1 (stereo not drawn)	0	.	.	.	.	.
CCc1nc2oc3cc(OC)ccc3c(=O)c2c(=O)n1-c1ccccc1	0	-11	-6	0	0	23
Oc1ccccc1/C=N/c1c(-c2ccco2)nc2ccccn12	23	35	-6	-11	0	-17
Cc1ccc(/C=C2/NC(=O)N(Cc3ccccc3F)C2=O)o1	27	-17	-8	3	1	26
Cc1ccc(NC2Sc3ccccc3NC2=O)cc1 (stereo not drawn)	-12	56*	-5	-4	0	-32
CCOC(=O)c1c(N)sc(C(N)=O)c1C	9	18	2	-1	2	-34
CC(=O)Nc1ccc2c(c1)ncn2-c1ccccc1	0	3	.	1	68	-49
CCN(CC)CCn1c2ccc(F)cc2c2nc(C)sc21	1	42	9	1	2	53*
Cc1ccc(C2C=C(c3ccccc3)Nc3ncnn32)cc1 (stereo not drawn)	23	.	.	.	.	.
COc1ccc(/C=N/NC(=O)Nc2cccc3nsnc23)cc1	-8	2	-2	2	3	53*
COc1cc(NS(=O)(=O)c2ccc(NC(=S)NC(=O)c3ccco3)cc2)nc(OC)n1	13	14	.	2	1	-91
Cc1ncc(CO)c(/C=N/Nc2ccc(C(F)(F)F)cn2)c1O	43*	.	.	.	.	.
O=C1CCC(C(=O)N2CCCC(N3CCN(c4cccc(C(F)(F)F)c4)CC3)C2)=NN1 (stereo not drawn)	-2	.	.	.	.	.
CC1(C)C(c2cccs2)=[N+]([O-])C2(CCCCC/C2=N\O)N1O (stereo not drawn)	-14	-8	-1	-1	1	57*
COC/C=C/C1=CC2=CC(=O)C(C)(OC(=O)c3cnc4ccccc4n3)C(=O)C2=CN1c1ccc(CO)cc1 (stereo not drawn)	91*	.	.	.	.	.
N#CCSc1nc2cc(C(=O)N3CCC(C(N)=O)CC3)ccc2c2nc3ccccc3n12	-2	51*	0	-6	40	2
N#C/C(=C(/O)CN1CCN(c2ccccc2F)CC1)c1nc(-c2ccccc2)cs1	8	11	46*	-4	0	-8
Cc1cc(C)c(S(=O)(=O)N2CCCCC2CCNC(=O)C(=O)NCc2ccco2)c(C)c1 (stereo not drawn)	-1	.	.	.	.	.
CCOc1cc(N2CCOCC2)c(OCC)cc1NC(=O)CN1CCc2ccccc2C1	5	18	0	-1	2	93*
O=[N+]([O-])c1ccc(N/N=C/c2cn(Cc3ccc(F)cc3)c3ccccc23)nc1	-50	57*	-3	1	0	94*
SMILES	MCL1-BIM inh	Mcl1 Noxa PPI	Mcl-1 Bim block	TNF death inh	L929 necroptosis	Mcl1-Bid inh
COc1cc(OC)c2c(c1O)OC(c1ccccc1)CC2=O (stereo not drawn)	32	54*	-3	0	0	-6
O=C(CCC1N=C2c3ccccc3N=C(SCc3ccccc3Cl)N2C1=O)NCc1ccco1 (stereo not drawn)	11	27	-2	0	0	-13
CC(C)(C)C(=O)[C@@H]1[C@@H]2C(=O)N(c3ccc4c(c3)OCCO4)C(=O)[C@@H]2C2c3ccccc3C=CN21 (stereo partly drawn)	0	7	1	-1	0	-18
COC(=O)CSC1=C(C#N)C(c2ccccc2)CC(=O)N1 (stereo not drawn)	1	11	-2	-2	0	-15
O=C(Nc1cccc2nsnc12)c1ccc(-c2ccc(Br)cc2)o1	-28	27	-1	-2	0	63*
CCNc1ccc(S(N)(=O)=O)cc1[N+](=O)[O-]	-26	51*	-5	0	1	2
CCCCC1(C)NC(=O)N(CC(=O)Nc2cc(S(=O)(=O)N3CCOCC3)ccc2Cl)C1=O (stereo not drawn)	-2	.	.	.	.	.
CCC(C)(C)n1nnnc1C(c1cc(OC)ccc1OC)N1CCN(Cc2ccccc2)CC1 (stereo not drawn)	3	0	1	2	-1	-10
CC1(OC(=O)C2CCCC2)C(=O)C=C2C=C(c3ccsc3)OC=C2C1=O (stereo not drawn)	24	51*	.	1	0	-17
CCCc1nc2oc3cc(OC)ccc3c(=O)c2c(=O)n1CCc1ccccc1	5	7	.	-1	1	69*
COc1cc(/C=C(/C#N)c2nc3ccccc3[nH]2)ccc1OC(=O)c1ccco1	8	13	-6	-8	1	-2
Cc1ccc(C(=O)Nc2cccc(C(F)(F)F)c2)cc1NC(=O)c1ccno1	2	6	.	-1	74	-45
COc1cc(OC)c(OC)cc1/C=N/Nc1nc2ccccc2[nH]1	-1	6	.	1	1	-48
C=CSc1sc(Cl)c(N(C)C)c1[N+](=O)[O-]	14	16	-2	-3	-1	-23
NC(=O)c1ccsc1NC(=O)COc1ccccc1	43*	29	0	-1	0	-4
Cn1c(=O)c(/C=C/c2ccccc2)nc2ccccc21	41*	17	-1	-1	1	-14
COc1ccc(-c2nnc(Nc3nc4c(OC)cccc4s3)o2)cc1	20	57*	-3	-2	1	56*
CN(C(=O)COc1ccc(S(=O)(=O)N2CCOCC2)cc1[N+](=O)[O-])C1CCS(=O)(=O)C1 (stereo not drawn)	4	0	.	0	0	-31
Fc1ccc(CSc2ccc(-c3ccco3)nn2)cc1	10	4	-4	2	0	61*
CCN1/C(=C/c2ccc3cc(C)ccc3[n+]2C)Sc2ccc3sccc3c21	.	60*	38	-15	3	-28
Cc1cc(-c2ccccc2)nc2cc(C(=O)OC(C)C)nn12	2	.	.	.	.	.
CCC(CC)NC(=O)C1CCN(c2ccc(S(=O)(=O)N3CCOCC3)cc2[N+](=O)[O-])CC1	-5	.	.	.	.	.
CCOC(=O)c1c(CSc2ccccc2)n(C)c2cc(Br)c(O)c(CN(C)C)c12	6	15	.	6	0	6
CCOC(=O)c1c(NS(=O)(=O)c2ccc(Br)cc2)sc2c1CCC2	10	51*	-4	-2	1	-17
CCN1CCN(Cc2ccc(NC(=O)c3ccc(C)c(NC(=O)N4CCNC4=O)c3)cc2C(F)(F)F)CC1	-5	17	.	-4	74	-34
O=C(CSc1nnnn1-c1ccc(F)cc1)c1ccc(O)c(O)c1	3	57*	-1	0	2	-15
CCN1CCN(c2ccc(S(=O)(=O)N3CCCCC3)cc2N)CC1	14	.	.	.	.	.
O=C1SC(SCc2ccccc2)=N/C1=C\c1ccc(C(=O)O)cc1	3	39	-3	-1	2	-4
COc1ccc(/C=C2/CCc3ccccc3C2=O)cc1OC	9	5	-9	1	0	-13

Screening results: PubChem BioAssay, several laboratories
